From ChEMBL document CHEMBL1961873, “Compounds: GSK PKIS; Assays: Nanosyn kinase panel” (2012) come the findings set out here.

Test [1] addresses Calcium/calmodulin-dependent protein kinase type II subunit alpha (Homo sapiens) (UniProt Q9UQM7). Conditions: at 1 µM.
In test [2] the target is Calcium/calmodulin-dependent protein kinase type II subunit delta (Homo sapiens) (UniProt Q13557). Conditions: at 0.1 µM.
For test [3] the target is unchanged. As to conditions: at 1 µM.
Test [4] concerns the target T1, Calcium/calmodulin-dependent protein kinase type IV (Homo sapiens) (UniProt Q16566).
T1 sequence (whole entry): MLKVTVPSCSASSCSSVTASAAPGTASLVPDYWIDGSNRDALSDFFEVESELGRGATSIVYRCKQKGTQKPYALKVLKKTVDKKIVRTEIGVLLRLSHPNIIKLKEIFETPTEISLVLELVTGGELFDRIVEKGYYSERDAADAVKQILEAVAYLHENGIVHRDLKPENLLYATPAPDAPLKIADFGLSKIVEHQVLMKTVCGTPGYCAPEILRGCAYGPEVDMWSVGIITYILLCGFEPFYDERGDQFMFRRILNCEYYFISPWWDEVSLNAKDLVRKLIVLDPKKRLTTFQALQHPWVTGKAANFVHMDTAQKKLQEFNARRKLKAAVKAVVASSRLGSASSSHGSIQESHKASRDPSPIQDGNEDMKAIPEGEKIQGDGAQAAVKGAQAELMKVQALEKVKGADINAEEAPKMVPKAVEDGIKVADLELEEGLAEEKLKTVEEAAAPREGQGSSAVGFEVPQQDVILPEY
As to conditions: at 0.1 µM.

Test [5] has as its target T1, Calcium/calmodulin-dependent protein kinase type IV (Homo sapiens). Conditions: at 1 µM.
In test [6] the target is T2, Serine/threonine-protein kinase Chk1 (Homo sapiens) (UniProt O14757).
T2 sequence (whole entry): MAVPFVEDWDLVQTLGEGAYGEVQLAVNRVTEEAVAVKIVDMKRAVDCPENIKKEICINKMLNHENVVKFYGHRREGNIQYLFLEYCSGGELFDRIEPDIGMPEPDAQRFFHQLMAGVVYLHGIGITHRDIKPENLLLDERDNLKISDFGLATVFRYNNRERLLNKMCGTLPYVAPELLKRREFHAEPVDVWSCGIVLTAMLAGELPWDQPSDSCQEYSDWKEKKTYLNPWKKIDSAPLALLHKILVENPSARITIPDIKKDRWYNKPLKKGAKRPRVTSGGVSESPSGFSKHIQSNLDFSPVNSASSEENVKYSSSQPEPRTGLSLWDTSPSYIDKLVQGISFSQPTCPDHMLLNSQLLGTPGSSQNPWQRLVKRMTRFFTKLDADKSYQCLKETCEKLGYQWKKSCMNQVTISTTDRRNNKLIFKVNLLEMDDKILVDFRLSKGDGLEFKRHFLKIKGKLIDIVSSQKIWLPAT
As to conditions: at 0.1 µM.

For test [7], the target named is T2, Serine/threonine-protein kinase Chk1 (Homo sapiens). As to conditions: at 1 µM.
Test [8] addresses Serine/threonine-protein kinase Chk2 (Homo sapiens) (UniProt O96017). As to conditions: at 0.1 µM.
For test [9] the target is unchanged. Conditions: at 1 µM.
Test [10] addresses Death-associated protein kinase 1 (Homo sapiens) (UniProt P53355). As to conditions: at 0.1 µM.
Test [11] shares this target. As to conditions: at 1 µM.
For test [12], the target named is T3, Serine/threonine-protein kinase DCLK2 (Homo sapiens) (UniProt Q8N568).
T3 sequence (whole entry): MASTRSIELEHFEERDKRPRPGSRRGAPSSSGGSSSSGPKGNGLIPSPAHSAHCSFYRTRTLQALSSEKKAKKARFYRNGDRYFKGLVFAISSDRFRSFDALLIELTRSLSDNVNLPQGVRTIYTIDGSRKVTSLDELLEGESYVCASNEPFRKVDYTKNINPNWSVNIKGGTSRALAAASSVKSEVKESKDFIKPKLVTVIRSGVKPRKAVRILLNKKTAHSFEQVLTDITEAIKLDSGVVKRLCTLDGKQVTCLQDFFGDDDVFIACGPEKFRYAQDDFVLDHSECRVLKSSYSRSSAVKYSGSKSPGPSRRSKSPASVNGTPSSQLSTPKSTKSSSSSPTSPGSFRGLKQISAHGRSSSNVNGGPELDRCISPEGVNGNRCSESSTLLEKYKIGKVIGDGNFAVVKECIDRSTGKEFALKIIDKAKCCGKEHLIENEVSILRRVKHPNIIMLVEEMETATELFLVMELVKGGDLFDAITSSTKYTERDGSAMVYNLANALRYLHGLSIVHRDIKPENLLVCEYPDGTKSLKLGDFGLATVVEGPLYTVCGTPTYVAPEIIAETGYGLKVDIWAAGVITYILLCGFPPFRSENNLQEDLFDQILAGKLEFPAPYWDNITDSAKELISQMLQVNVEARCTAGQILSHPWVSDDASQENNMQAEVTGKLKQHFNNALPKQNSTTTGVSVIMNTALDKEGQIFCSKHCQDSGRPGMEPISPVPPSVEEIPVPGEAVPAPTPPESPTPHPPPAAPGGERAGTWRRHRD
As to conditions: at 0.1 µM.

Test [13] deals with T3, Serine/threonine-protein kinase DCLK2 (Homo sapiens). Conditions: at 1 µM.
The target of test [14] is MAP kinase-activated protein kinase 2 (Homo sapiens) (UniProt P49137). Conditions: at 0.1 µM.
Chain of MAP kinase-activated protein kinase 2 (Homo sapiens) (P49137 whole entry, looked up): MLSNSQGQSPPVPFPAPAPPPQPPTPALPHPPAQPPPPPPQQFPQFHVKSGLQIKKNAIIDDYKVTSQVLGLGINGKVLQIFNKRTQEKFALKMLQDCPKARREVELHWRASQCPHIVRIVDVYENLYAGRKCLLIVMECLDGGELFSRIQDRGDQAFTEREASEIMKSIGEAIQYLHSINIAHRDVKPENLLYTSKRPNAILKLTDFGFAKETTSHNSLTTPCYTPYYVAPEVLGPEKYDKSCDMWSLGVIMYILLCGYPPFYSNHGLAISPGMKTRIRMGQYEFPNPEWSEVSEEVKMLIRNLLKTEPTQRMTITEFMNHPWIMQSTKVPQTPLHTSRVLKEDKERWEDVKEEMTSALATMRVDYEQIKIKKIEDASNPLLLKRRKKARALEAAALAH
For test [15] the target is unchanged. As to conditions: at 1 µM.
Test [16] addresses MAP kinase-activated protein kinase 3 (Homo sapiens) (UniProt Q16644). Conditions: at 0.1 µM.
For test [17] the target is unchanged. As to conditions: at 1 µM.
The target in test [18] is Serine/threonine-protein kinase MARK1 (Homo sapiens) (UniProt Q9P0L2). As to conditions: at 0.1 µM.
Chain of Serine/threonine-protein kinase MARK1 (Homo sapiens) (Q9P0L2 whole entry, looked up): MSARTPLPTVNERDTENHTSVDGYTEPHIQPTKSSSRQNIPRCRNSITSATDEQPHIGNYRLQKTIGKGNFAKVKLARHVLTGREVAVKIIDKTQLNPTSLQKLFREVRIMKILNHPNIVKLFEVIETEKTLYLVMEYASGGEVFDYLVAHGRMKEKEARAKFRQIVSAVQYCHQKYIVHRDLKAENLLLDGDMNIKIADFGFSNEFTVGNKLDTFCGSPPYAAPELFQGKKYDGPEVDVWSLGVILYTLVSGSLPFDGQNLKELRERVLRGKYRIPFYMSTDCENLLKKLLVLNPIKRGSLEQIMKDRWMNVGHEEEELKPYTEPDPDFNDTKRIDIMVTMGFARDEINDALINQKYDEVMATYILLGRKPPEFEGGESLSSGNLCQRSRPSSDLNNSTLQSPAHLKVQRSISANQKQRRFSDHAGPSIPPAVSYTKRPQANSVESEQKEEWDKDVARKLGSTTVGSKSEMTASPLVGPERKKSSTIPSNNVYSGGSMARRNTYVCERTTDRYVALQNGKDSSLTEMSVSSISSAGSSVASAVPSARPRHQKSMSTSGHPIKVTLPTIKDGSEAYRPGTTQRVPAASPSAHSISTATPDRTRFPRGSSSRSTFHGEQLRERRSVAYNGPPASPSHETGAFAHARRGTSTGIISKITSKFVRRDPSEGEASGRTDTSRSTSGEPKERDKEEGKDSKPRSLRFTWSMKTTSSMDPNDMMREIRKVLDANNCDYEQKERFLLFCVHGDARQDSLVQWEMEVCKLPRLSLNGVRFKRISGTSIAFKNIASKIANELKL
The target is the same in test [19]. As to conditions: at 1 µM.
The target of test [20] is MAP/microtubule affinity-regulating kinase 3 (Homo sapiens) (UniProt P27448). Conditions: at 0.1 µM.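 Further: mean percent inhibition of MARK3 kinase activity, measured within the GSK PKIS screening panel.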
Chain of MAP/microtubule affinity-regulating kinase 3 (Homo sapiens) (P27448 whole entry, looked up): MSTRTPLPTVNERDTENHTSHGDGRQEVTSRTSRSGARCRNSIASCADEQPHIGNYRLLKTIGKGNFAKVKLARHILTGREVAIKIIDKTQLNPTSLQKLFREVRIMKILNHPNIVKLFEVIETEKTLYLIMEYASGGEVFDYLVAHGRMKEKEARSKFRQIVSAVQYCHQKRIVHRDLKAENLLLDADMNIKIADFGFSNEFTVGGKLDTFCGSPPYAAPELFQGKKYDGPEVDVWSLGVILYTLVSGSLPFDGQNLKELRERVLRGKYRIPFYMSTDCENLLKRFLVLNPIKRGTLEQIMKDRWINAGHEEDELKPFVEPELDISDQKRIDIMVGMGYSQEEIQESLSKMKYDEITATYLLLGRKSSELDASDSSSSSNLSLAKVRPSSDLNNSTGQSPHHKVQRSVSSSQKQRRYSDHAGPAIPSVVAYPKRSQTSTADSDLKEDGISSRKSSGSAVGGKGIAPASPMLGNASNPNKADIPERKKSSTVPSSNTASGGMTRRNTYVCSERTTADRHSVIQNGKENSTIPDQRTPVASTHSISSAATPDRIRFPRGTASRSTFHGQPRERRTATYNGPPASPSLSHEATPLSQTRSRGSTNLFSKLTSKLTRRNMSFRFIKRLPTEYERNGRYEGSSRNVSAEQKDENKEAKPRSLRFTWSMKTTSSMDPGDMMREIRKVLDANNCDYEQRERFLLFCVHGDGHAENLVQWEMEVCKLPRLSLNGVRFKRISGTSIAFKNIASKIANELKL

Chain of Calcium/calmodulin-dependent protein kinase type II subunit delta (Homo sapiens) (Q13557 whole entry): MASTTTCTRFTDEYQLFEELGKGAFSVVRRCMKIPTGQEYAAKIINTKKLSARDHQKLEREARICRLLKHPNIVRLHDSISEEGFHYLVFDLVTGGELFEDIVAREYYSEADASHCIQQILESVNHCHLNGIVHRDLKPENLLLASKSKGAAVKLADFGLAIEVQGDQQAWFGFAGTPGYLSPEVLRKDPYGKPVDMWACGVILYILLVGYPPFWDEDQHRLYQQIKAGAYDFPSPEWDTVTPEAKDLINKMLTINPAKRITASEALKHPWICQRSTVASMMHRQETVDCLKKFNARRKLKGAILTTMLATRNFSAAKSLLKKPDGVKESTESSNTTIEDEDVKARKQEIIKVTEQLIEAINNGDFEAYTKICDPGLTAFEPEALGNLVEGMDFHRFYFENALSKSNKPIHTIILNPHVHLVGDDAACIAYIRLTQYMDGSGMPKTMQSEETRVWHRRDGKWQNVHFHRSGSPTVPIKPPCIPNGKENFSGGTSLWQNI
Chain of Serine/threonine-protein kinase Chk2 (Homo sapiens) (O96017 whole entry): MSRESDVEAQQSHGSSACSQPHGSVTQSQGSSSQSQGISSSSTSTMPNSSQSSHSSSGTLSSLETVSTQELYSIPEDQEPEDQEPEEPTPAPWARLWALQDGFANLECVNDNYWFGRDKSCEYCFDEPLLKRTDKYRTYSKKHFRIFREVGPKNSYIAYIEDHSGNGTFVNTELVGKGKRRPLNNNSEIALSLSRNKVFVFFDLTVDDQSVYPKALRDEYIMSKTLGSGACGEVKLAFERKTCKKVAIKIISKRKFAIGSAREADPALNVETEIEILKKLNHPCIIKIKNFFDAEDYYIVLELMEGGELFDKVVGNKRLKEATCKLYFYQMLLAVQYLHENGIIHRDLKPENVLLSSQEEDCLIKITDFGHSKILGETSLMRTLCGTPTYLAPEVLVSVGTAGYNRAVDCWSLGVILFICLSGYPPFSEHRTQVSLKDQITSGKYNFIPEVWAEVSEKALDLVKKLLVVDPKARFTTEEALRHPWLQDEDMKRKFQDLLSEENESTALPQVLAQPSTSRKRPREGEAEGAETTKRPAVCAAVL
Chain of Calcium/calmodulin-dependent protein kinase type II subunit alpha (Homo sapiens) (Q9UQM7 whole entry): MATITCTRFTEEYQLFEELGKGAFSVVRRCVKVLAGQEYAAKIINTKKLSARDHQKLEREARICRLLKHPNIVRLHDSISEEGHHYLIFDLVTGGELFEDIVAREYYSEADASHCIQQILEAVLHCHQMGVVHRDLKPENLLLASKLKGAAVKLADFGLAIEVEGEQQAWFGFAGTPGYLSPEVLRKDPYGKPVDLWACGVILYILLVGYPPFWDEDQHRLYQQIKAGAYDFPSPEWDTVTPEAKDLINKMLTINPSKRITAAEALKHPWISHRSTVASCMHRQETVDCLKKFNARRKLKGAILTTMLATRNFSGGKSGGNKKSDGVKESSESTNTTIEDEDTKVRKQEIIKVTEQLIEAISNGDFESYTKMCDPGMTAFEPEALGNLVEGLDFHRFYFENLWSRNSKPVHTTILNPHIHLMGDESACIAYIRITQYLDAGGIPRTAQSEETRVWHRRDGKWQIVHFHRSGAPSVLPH
Chain of Death-associated protein kinase 1 (Homo sapiens) (P53355 whole entry, looked up): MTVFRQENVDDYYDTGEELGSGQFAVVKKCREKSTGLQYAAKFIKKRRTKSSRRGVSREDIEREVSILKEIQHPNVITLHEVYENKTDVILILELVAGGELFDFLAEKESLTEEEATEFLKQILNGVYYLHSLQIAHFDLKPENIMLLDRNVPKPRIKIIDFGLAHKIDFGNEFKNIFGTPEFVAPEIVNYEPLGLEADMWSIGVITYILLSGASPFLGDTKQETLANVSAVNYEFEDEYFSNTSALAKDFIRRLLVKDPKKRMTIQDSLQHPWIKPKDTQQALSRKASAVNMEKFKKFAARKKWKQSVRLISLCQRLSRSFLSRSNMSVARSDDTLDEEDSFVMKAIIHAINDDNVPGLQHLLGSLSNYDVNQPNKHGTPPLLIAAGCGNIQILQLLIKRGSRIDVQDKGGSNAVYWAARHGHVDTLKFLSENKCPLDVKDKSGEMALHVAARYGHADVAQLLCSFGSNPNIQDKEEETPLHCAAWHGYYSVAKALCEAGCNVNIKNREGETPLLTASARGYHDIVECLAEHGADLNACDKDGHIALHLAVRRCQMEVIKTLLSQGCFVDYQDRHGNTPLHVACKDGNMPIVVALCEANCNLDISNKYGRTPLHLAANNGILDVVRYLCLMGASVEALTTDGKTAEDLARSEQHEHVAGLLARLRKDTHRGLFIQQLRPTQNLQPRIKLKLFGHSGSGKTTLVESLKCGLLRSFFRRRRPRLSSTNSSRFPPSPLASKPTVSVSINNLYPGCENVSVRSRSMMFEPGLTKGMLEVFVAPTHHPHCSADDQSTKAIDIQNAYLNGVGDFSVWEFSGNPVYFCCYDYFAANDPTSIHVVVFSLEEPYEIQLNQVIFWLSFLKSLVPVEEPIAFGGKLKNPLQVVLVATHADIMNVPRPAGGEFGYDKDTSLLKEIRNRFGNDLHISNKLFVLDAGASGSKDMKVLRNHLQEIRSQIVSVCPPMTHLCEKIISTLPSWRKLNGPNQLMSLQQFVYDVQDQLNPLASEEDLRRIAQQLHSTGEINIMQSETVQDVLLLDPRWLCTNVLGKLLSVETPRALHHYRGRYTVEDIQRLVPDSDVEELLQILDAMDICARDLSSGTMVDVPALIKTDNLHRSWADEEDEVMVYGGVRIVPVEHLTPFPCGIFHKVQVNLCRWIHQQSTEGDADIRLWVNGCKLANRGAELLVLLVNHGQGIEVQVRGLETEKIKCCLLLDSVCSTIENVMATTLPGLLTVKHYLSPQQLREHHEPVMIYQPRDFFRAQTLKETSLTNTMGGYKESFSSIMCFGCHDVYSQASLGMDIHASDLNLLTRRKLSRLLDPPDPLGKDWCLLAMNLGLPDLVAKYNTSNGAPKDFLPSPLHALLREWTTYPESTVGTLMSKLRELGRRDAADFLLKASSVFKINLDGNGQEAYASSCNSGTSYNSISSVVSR

Usually inhibition stands for the change of the read-out against control, counted positive when it falls. As to `CC1=C(C(=O)Nc2ccc3[nH]ncc3c2)C(c2ccc(F)cc2)NC(=O)N1` (stereo not given), the inhibition was 0.1% in [1]; 1.48% in test [2]; 1.35% in test [3]; 0.3% in test [4]; -0.21% in [5]; 0.87% in test [6]. The inhibition in test [7] came to 4.3%; in [8], 1.2%; in test [9] it was 2.29%; in test [10], 1.6%; in [11], 1.59%; in test [12], 1.36%. Besides, the inhibition was -0.03% in test [13]; 1.48% in test [14]; 1.87% in [15]; 1.46% in test [16]; 1.05% in test [17]; 2.81% in test [18]. Further, the inhibition in [19] came to 9.5%; in test [20] it was 0.23%.
`COc1cc(C=NNc2ncnc3c2cnn3-c2ccccc2)ccc1O`: the inhibition was 5.31% in [1]; 3.65% in test [2]; 12.4% in test [3]; -0.28% in test [4]; -1.35% in test [5]; -2.23% in [6]. Moreover, the inhibition in test [7] was -2.87%; in [8] it was -3.59%; in [9], -0.98%; in test [10], -5.64%; in test [11], -5.67%; in test [12], 1.34%. Besides, the inhibition was -4.27% in test [13]; -1.87% in test [14]; -2.21% in test [15]; -3.81% in [16]; -2.84% in test [17]; 2.3% in test [18]. Moreover, the inhibition is 8.38% in [19] and 3.21% in [20].
Consider `Cn1cc(C=C2C(=O)Nc3cccnc32)c2ccccc21`, for which the inhibition in test [1] was 3.18%; in [2], 2.44%; in [3], 6.23%; in test [4] it was 0.47%; in test [5], -0.07%; in test [6], 0.66%. Further, the inhibition came out at 7.2% in test [7]; 2.65% in [8]; 15.6% in test [9]; 2.44% in [10]; 7.28% in test [11]; 0.87% in test [12]. For the same molecule, the inhibition worked out at 3.71% in test [13]; 0.71% in test [14]; 1.83% in [15]; 2.19% in [16]; 5.11% in [17]; 3.55% in [18]. In addition, the inhibition in test [19] was 9.52%; in [20], 4.73%.
`O=C1NC(=O)C(N2CCc3ccccc32)=C1c1ccc(Cl)cc1`: the inhibition was 2.12% in [1]; 4.21% in test [2]; 5.17% in test [3]; 0.68% in [4]; 0.58% in [5]; 9.38% in test [6]. Further, the inhibition in test [7] worked out at 12.7%; in test [8], 8.35%; in test [9] it was 8.52%; in test [10] it was 11.1%; in [11] it was 13.8%; in [12], 1.5%. Besides, the inhibition in test [13] came to 1.94%; in [14], 4.64%; in [15] it was 5.01%; in test [16] it was 10.4%; in test [17], 10.3%; in test [18] it was 3.93%. Also, the inhibition in test [19] was determined as 5.85%; in [20] it was 5.98%.
With `O=C(Nc1n[nH]c2nc(-c3ccco3)c(Br)cc12)C1CC1`, the inhibition was found to be 2.92% in [1]; 3.12% in test [2]; 4.6% in test [3]; 1.47% in test [4]; 2.02% in test [5]; 3.44% in test [6]. Further, the inhibition is 4.35% in test [7]; 2.64% in test [8]; 2.71% in test [9]; 3.14% in test [10]; 4.49% in test [11]; -0.15% in [12]. Moreover, the inhibition in [13] was found to be 1.73%; in test [14], 1.86%; in [15] it was 1.26%; in [16] it was 2.91%; in [17], 3.6%; in [18], 2.45%. In addition, the inhibition turned out to be 2.7% in [19] and 4.8% in [20].
With `COc1ccc(-c2ccncc2)cc1C(N)=O`, the inhibition is 3.32% in test [1]; 3.92% in test [2]; 8.26% in test [3]; -1.04% in test [4]; 0.03% in test [5]; 8.46% in [6]. Besides, the inhibition is 10.1% in test [7]; 8.96% in test [8]; 12.5% in test [9]; 14% in test [10]; 12.2% in [11]; -0.69% in [12]. The inhibition came out at 3.38% in test [13]; 5.44% in [14]; 6.42% in test [15]; 9.46% in test [16]; 12.5% in test [17]; 2.8% in [18]. Besides, the inhibition stood at 4.12% in test [19] and 3.29% in test [20].
